Assay results as given in PubChem BioAssay AID743398 (Broad Institute, 2014).
Among all 300,000 compounds or so, about 3,600 (1.2%) were called active. What follows is part of a selection rich in actives, with near analogues and random picks from the rest. Unmarked numbers belong to inactive results. Cut-off read from the data, not from the text of the source: active = activation above about 30% (passing the limit was not always enough); inconclusive = no clear call, values can overlap the other calls.

Assay: activation of beta-catenin signaling reporter – cell-based, plate reader, single point, primary screen (AID 743398);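 note: 0% = neutral control wells and 100% = positive control wells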
Conditions: Wnt/beta-catenin reporter cell assay, activator, at 9.35 µM, hits give high values

| Compound | activation |
| --- | --- |
| Cc1ccc(C(=O)c2c(NC(=O)c3ccncc3)sc3c2CCCC3)cc1 | 38.4% (active) |
| COCCNC(=O)C(c1ccc(C)o1)N(Cc1ccccc1)C(=O)Cn1nnc2ccccc21 (stereo not given) | 40.8% (active) |
| COc1ccc(/C=N/Nc2ccccc2C(=O)O)cc1 | 42.5% (active) |
| Cc1ccc(C(=O)NNC(=O)c2cccs2)cc1 | 6.9% |
| O=C(CSc1nc2ccccc2o1)N1c2ccccc2Sc2ccc(Cl)cc21 | -2.83% |
| CC(C)[C@@H](C)/C=C/[C@@H](C)[C@H]1CC[C@@H]2[C@]1(C)CCC1[C@]23C=C[C@]2(C[C@@H](O)CC[C@]12C)N(c1ccc([N+](=O)[O-])cn1)O3 (stereo not given in full) | -14.5% |
| CC(C)C1CCN(C(=O)C2CCC(=O)N(C3CCCCCC3)C2)CC1 (stereo not given) | 0.269% |
| COc1ccc(C(O)c2nc(-c3ccc(OC)nc3)cs2)cc1 (stereo not given) | -2.19% |
| O=C1NC[C@H](Cc2ccc(O)cc2)N(C[C@@H]2CCCN2C[C@H](Cc2ccccc2)N2C[C@H](Cc3ccccc3)N(CC3CCCCC3)C(=O)C2=O)C1=O | -2.18% |
| CCOc1cc(/C=C2/C(=N)N3OC(C)=CC3=NC2=O)ccc1OC | 39.2% (active) |
| O=C1C(Sc2cccc(F)c2)=C[C@@]2(O)CC[C@@H](O)[C@]1(Sc1cccc(F)c1)[C@H]2O | -1.51% |
| Cc1ccc2c(c1)N(CC(=O)NCC1CCCO1)C(=O)CO2 (stereo not given) | 6.02% |
| COCCNC(=S)N(C)[C@H]1C[C@H]2c3[nH]c4ccccc4c3CCN2C[C@H]1[C@H](C)O | -0.111% |
| Cc1ccc(C(=O)NNc2ncnc3ccccc23)cc1 | 42.9% (active) |
| CCOC(=O)c1cccc(NC(=O)CN2C(=O)C3CC=CCC3C2=O)c1 (stereo not given) | 0.82% |
| Cn1c(-c2ccc(C(F)(F)F)cc2)cc2onc(-c3ccccc3)c2c1=O | 23.3% |
| NC(=O)CSc1nnc(NC(=O)c2ccc(Br)o2)s1 | 3.36% |
| Oc1ccc(-n2nnnc2SCc2c(F)cccc2Cl)cc1 | -2.71% |
| Cc1cccc(C)c1NC(=O)CSc1ccc([N+](=O)[O-])cn1 | -1.27% |
| Cc1cc(NC(=O)CSc2nc3c(cc2C#N)CCCCC3)no1 | 35.1% (active) |

| Compound | activation |
| --- | --- |
| CO[C@@H]1CN(C)C(=O)c2cc(NC(=O)Nc3cc(F)ccc3F)ccc2OC[C@H](C)N(C(=O)c2ccccn2)C[C@@H]1C | -7.29% |
| COc1ccc(OC)c(C(O)c2ncc(-c3cccc(C(F)(F)F)c3)[nH]2)c1 (stereo not given) | -1.7% |
| C=CCc1c(C)nc2cc(-c3ccccc3)[nH]n2c1=O | 45.5% (active) |
| CC(C)C[C@H](NC(=O)CC1CCCC1)C(=O)N1CCC[C@H]1C(=O)NCc1ccccc1 | 3.46% |
| COc1ccc(N=C(C)c2sc3ccccc3c2O)cc1 | 50.3% (active) |
| O=[N+]([O-])c1ccc(Sc2n[nH]c(-c3ccco3)n2)nc1 | -0.107% |
| CCCCCc1c(Cc2ccccc2)ncn1CCc1ccccc1OC | -9.51% |
| Cc1ccc(C(=O)Nc2ccn(C)n2)cc1 | 55.8% (active) |
| C#CCN(C[C@@H]1[C@@H](OC(=O)NC2CC2)[C@@H](OC(=O)NC2CC2)Cn2c(=O)ccc(=O)n21)S(=O)(=O)c1ccc(C)cc1 | -2.83% |
| Cc1cc(C)cc(NC(=O)N(C)Cc2ccccc2)c1 | 46% (active) |
| O=C(CNC(=O)c1ccccc1)Oc1ccc([N+](=O)[O-])cc1 | -0.597% |
| O=C(NCCCN1CCOCC1)c1cc(-c2ccccc2F)no1 | 3.67% |
| COc1cc(/C=N/N2CCN(c3ccccc3)CC2)ccc1OC(C)=O | 3.52% |
| CCN(C(=O)CSc1ncnc2c1cnn2-c1ccccc1)C1CCS(=O)(=O)C1 (stereo not given) | 0.526% |
| OC(c1ccc(Cl)cc1)c1ncc(-c2ccc(Cl)cc2)[nH]1 (stereo not given) | 0.492% |
| C=CCOc1cccc(C2C(C(=O)c3ccc(C)o3)=C(O)C(=O)N2CCN2CCOCC2)c1 (stereo not given) | -3.18% |
| COc1cccc(/C=C2\SC(=S)N(CCCC(=O)N3CCOCC3)C2=O)c1 | 3.86% |
| COC(=O)C1=C(C)N(Cc2cccc(C(F)(F)F)c2)C(=NCc2ccccc2)NC1c1ccccc1C(F)(F)F (stereo not given) | -15.6% |
| C=CCN1C(=O)C(Cc2cccc(Cl)c2)S/C1=N/N=C/c1ccco1 (stereo not given) | -5.07% |
| COc1ccc(-c2ccc(CN3C(C(C)C)C(=O)N(Cc4cn(CC5CCCCC5)nn4)CCS3(=O)=O)cc2)cn1 (stereo not given) | -0.388% |

| Compound | activation |
| --- | --- |
| O=C(COc1ccc(/C=N/NC(=O)c2ccc(O)cc2)cc1)Nc1ccc([N+](=O)[O-])cc1 | 46.5% (active) |
| Cc1ccc(NC(=O)Nc2cccnc2)cc1 | 8.59% |
| CCOC(=O)/C=C/c1ccccc1O | -1.18% |
| O=c1[nH]c(-c2ccccc2)cn1C1CCN(Cc2ccc(-c3nc4ccc(F)cc4nc3-c3ccccc3)cc2)CC1 | 0.441% |
| Cc1ccc(CSc2nnc(-c3cnccn3)n2C)cc1 | 2.04% |
| C=CCNC(=O)/C=C/c1ccc(C(C)C)cc1 | 42.6% (active) |
| COc1ccc(Sc2ccc(NC(=O)c3cccc(Cl)c3)cc2C#N)cc1 | -0.516% |
| O=C(NCc1ccccc1)[C@H]1CCCN1C(=O)[C@H]1CCCN1C(=O)c1cc(F)cc(F)c1 | 0.924% |
| Cn1c(-c2ccc(C(=O)c3ccccc3)s2)nc2ccccc21 | 44.9% (active) |
| CCc1nc2c(OCCOc3ccccc3)cccn2c1N(C=O)Cc1ccc(OC)cc1 | -2.79% |
| O=C(NCCc1c[nH]c2ccccc12)c1cccc(Br)c1 | 0.278% |
| COc1ccc(CCC(=O)c2ccc(OC)cc2)cc1 | 5.92% |
| CCCCCCn1c(=O)n2n(c1=O)C[C@]1(OC(=O)NCc3ccc(OC)c(OC)c3)CN(S(=O)(=O)c3ccc(C)cc3)C[C@]1(O)C2 | -4.95% |
| CN(Cc1ccccc1)C(=O)CCC1CCN(C(=O)c2ccco2)CC1 | -3.66% |
| CC(=O)C1=C(C)N(Cc2ccccc2)C(=S)NC1c1cccc(Br)c1 (stereo not given) | -4.75% |
| Cc1ccc(C(=O)Nc2nnc(-c3ccncc3)s2)o1 | 2.92% |
| O=C(c1ccncc1)N1CCN(c2ccc3ccccc3n2)CC1 | 3.16% |
| COc1ccc(N2C(=O)c3ccccc3NC2c2ccc(OC)c(CN3CCOCC3)c2)cc1 (stereo not given) | 7.45% |
| O=C(N[C@H](Cc1ccccc1)C(=O)N1CCCN(Cc2cccs2)CC1)[C@H]1O[C@@H](n2ccc(=O)[nH]c2=O)[C@H](O)[C@@H]1O | 2.26% |
| COCc1[nH]nc2c1C(c1ccccc1)N(c1ccccc1)C2=O (stereo not given) | -1.18% |
